JMJD2A Tudor: JMJD2A Tudor domain (human) inhibition | 390,000 tested, 4.4% active | AlphaScreen JMJD2A-Tudor / H3K4me3 peptide binding | O75164 | Potency, µM (series often up to 114 µM), for inactives: top-dose activity change, negative = inhibition, actives largely listed as inhibitors; note: potency is the fitted concentration of half-maximal effect; % is set by controls: 0 for no effect and ±100 for the full control effect; nearly all actives have a fitted effect of over 50% in size
Six1-Eya2 inh: inhibitors of human Six1/Eya2 interaction. Q15475+O00167. AlphaScreen GST-Six1/His-Eya2 binding, biochemical; hits give low values. activity change, % (concentration not given with the values). 360,000 tested, 0.56% active. AID 651725; in the data active = activity change below about -65%; inconclusive = mostly about -30% to -63%; note: % is set by controls: 0 for no effect and ±100 for the full control effect
Target sequence (O00167 whole entry, looked up): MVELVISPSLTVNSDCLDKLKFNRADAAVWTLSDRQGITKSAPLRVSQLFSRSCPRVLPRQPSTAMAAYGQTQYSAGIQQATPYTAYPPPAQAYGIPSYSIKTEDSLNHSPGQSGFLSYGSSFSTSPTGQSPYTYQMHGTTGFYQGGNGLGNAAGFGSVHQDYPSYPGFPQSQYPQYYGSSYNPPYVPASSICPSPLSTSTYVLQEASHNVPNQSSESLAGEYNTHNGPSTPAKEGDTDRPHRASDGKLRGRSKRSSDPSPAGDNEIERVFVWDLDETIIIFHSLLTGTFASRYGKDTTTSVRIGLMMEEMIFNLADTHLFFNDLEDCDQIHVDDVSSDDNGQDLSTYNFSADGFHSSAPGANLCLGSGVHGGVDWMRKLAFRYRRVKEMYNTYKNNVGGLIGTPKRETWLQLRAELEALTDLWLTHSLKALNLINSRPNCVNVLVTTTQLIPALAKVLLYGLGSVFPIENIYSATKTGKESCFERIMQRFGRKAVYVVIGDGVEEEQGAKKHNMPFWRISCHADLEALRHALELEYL
Target sequence (Q15475 whole entry, looked up): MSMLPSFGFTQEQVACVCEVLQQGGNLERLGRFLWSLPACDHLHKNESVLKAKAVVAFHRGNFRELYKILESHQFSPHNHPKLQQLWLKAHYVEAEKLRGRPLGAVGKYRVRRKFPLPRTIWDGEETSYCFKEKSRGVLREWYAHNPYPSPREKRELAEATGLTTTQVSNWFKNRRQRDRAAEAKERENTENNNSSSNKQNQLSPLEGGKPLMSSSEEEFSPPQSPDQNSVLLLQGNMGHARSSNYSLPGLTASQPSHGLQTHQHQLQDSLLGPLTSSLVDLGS
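Homogeneous AlphaScreen proximity assay pairing GST-Six1 with His-tagged Eya2 (added as 5X mix: 250 nM and 500 nM) in 50 mM Tris pH 8.0, 300 mM NaCl, 1 mM TCEP. Glutathione donor and nickel acceptor beads; 1 h, 37 °C, dark.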
HP1b binding inh: blocks HP1-beta chromodomain binding to methylated histone tails | P83916 | AlphaScreen HP1-beta / biotin-H3K9me3 peptide binding | Potency, µM (top dose mostly 114 µM), for the others: at the top dose activity change, negative = inhibition, actives largely listed as inhibitors | 390,000 tested, 0.56% active | AID 540317; note: potency is the fitted concentration of half-maximal effect; nearly all actives have a fitted effect of over 70% in size
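HP1-beta protein (50 nM final) preincubated 30 min at room temperature with biotinylated H3(1-18)K9me3 peptide (50 nM) in PBS pH 7.4, 0.01% Tween-20, then compound added for 30 min. AlphaScreen streptavidin donor/nickel chelate acceptor beads (10 ug/mL final), 30 min dark, luminescence read.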
BAZ2B inh: blocks human BAZ2B | AlphaScreen BAZ2B-H3K14Ac peptide displacement | Potency, µM (series often up to 114 µM), for inactives: at the highest dose activity change, negative = inhibition, usual class: inhibitors | 360,000 tested, 4.4% active; note: potency is the fitted concentration of half-maximal effect; % is set by controls: 0 for no effect and ±100 for the full control effect; nearly all actives have a fitted effect of over 60% in size
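In this displacement format the biotinylated H3(5-23) peptide acetylated at Lys14 serves as ligand at 50 nM, with BAZ2B at 50 nM in PBS pH 7.4 containing 0.01% Tween-20. Donor and acceptor beads are 10 ug/mL final.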
CtBP-E1A blk: blocks the CtBP interaction with E1A | AlphaScreen GST-E1A/His-CtBP binding, 1536-well; hits give low values | activity change, % (concentration not given with the values) | 340,000 tested, 0.49% active | AID 651724; in the data active = activity change below about -65%; inconclusive = mostly about -30% to -63%; note: % is set by controls: 0 for no effect and ±100 for the full control effect
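GST-E1A and His-tagged CtBP (125 nM each as 5X stock) were preincubated with pin-transferred compound for 2 h at 37 °C in the dark, then glutathione donor and nickel acceptor beads were added for 1 h before AlphaScreen reading.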
G9a block: blocks human histone lysine methyltransferase G9a; Q96KQ7; G9a H3K9 monomethylation, AlphaScreen, 2 h; Potency, µM (titrated, usually from 102 µM), for inactives: top-dose activity, negative = inhibition, most hits filed as inhibitors; 350,000 tested, 8.8% active; note: potency is the fitted concentration of half-maximal effect; % is set by controls: 0 for no effect and ±100 for the full control effect; nearly all actives have a fitted effect of over 75% in size
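Compounds were preincubated with 20 nM G9a for 15 min, after which biotinylated H3K9 peptide (500 nM) and SAM (20 uM) started a 2 h room-temperature reaction. Monomethylated product was quantified by antibody-based AlphaScreen chemiluminescence.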
Numbers without * were called inactive; u = inconclusive; x = no result given; ! = a repeat was not active; [ ] = dose if it differs, or a comment. The list is not random: actives were taken first. Their share in the collection is about 10%. Unless noted, calls come from the whole dose curve; as a rule, active = well fitted inhibition curve with a large enough effect; inconclusive = small, poorly fitted or top-dose-only effect; inactive = no such curve, though single readings can be large or run the other way.

SMILES	JMJD2A Tudor	Six1-Eya2 inh	HP1b binding inh	BAZ2B inh	CtBP-E1A blk	G9a block
C#CCOCCOCCOCCNc1nc(N2CCN(C(=O)CCCCCCCCCCNC(=O)[C@H](CCCCN)n3cc(CCCC(=O)O)nn3)CC2)nc(N2CCN(C(=O)CCCCCCCCCCNC(=O)[C@H](CCCCN)n3cc(CCCC(=O)O)nn3)CC2)n1	u	4.8	31.9%	-33.7%	x	6.0%[2.33 µM]
Cc1nc2ccccn2c1C(=O)N/N=C/c1ccc([N+](=O)[O-])o1	39.8µM*	u	u	44.7µM*	x	50.1µM*
Cc1cc(-c2c(C)[nH]n(-c3ccc(Cl)cc3)c2=O)n[nH]1	u	u	7.6%	28.2µM*	u	1.4%
CC[n+]1c(/C=C(\C)OC)sc2ccccc21	u	-0.5	41.1%	56.2µM*	6.0	u
C#CCOCCOCCOCCNc1nc(N2CCN(C(=O)CCCCCCCCCCNC(=O)[C@H](CCCCN)n3cc(CCO)nn3)CC2)nc(N2CCN(C(=O)CCCCCCCCCCNC(=O)[C@@H]([C@H](C)O)n3cc(C)nn3)CC2)n1	79.4µM*	-1.9	-23.5%	50.1µM*	0.5	-1.0%[2.33 µM]
O=c1[nH]c2ccc(NC(=S)Nc3ccc(Cl)cc3)cc2[nH]1	-17.2%	-4.2	-10.4%	8.3%	-0.6	-1.9%[59 µM]
COc1cc(OC)c(NC(=O)N2CCc3c([nH]c4ccccc34)C2c2ccccc2F)cc1Cl (stereo unspecified)	u	x	13.2%	-37.8%	x	u
CN(C)c1nc(N)c2ncc(=S)[nH]c2n1	3.16µM*	-12.8	20.3%	-32.5%	1.2	1.78µM*
N#Cc1ccccc1NC(=O)CSc1nc(-c2ccccc2)cc(C(F)(F)F)c1C#N	1.0%	x	58.5%	1.1%	x	19.3%[59 µM]
CC(C)(C)c1cccc(Oc2nn[nH]n2)c1	-16.0%	4.4	30.7%	-2.7%	-0.4	79.4µM*
O=C(Nc1ccc(S(=O)(=O)Nc2nccs2)cc1)c1ccncc1	x	0.5	x	x	-4.8	x
CCOC(=O)c1c(/N=C/c2ccccc2O)sc2c1CCC2	-27.2%	-9.0	-7.4%	-30.4%	-10.3	70.8µM*
CCOc1ccc(NC2=C(OC)C(=O)c3ccccc3C2=O)cc1	8.91µM*	-74.9*	25.1µM*	10µM*	u	8.91µM*
CS(=O)(=O)N1CCc2cc(C(=O)NCc3ccccc3)ccc21	-24.2%	x	11.8%	4.5%	x	7.5%[59 µM]
O=S1(=O)CC2NC(=S)N(c3cccc(Br)c3)C2C1 (stereo unspecified)	3.7%	7.3	32.8%	-11.1%	x	3.7%
COc1ccc(OC)c(CNC(=O)c2ccc3c(c2)c(C)c(C)n3C)c1	u	x	-3.1%	35.5µM*	x	u
CC1CCCCN1S(=O)(=O)c1ccc2[nH]c(=O)cc(C(=O)NCCCN3CCCCCC3)c2c1 (stereo unspecified)	-34.7%	-17.5	12.4%	-16.2%[57.1 µM]	-7.5	79.4µM*
O=[N+]([O-])c1nn(-c2ccc3c(c2)OCCO3)n(O)c1=Nc1ccc(Cl)cc1	-29.7%	-19.7	-5.4%	u	-14.3	u
CO[C@H]1C[C@@H]2CC[C@@H](C)[C@@](O)(O2)C(=O)C(=O)N2CCCC[C@H]2C(=O)OC([C@H](C)C[C@@H]2CC[C@@H](O)[C@H](OC)C2)CC(=O)[C@H](C)/C=C(\C)[C@@H](O)[C@@H](OC)C(=O)[C@H](C)C[C@H](C)/C=C/C=C/C=C/1C (stereo partly specified)	x	x	x	x	x	25.1µM*!
CCOC(=O)c1noc2ncnc(N(CCC(=O)OC)c3ccccc3)c12	-6.7%	x	9.9%	-0.3%	x	11.7%[59 µM]
COc1ccc(CNC(=O)C2CCN(C(=O)[C@@H]3Cc4ccccc4CN3)CC2)cc1	u	4.4	21.0%	-4.5%	-8.1	9.5%
O=C(Nc1cccnc1)C1(F)C(F)(F)C(F)(F)C(F)(F)C(F)(F)C1(F)F	79.4µM*	5.9	14.4%	-31.2%	10.1	50.1µM*
O=[N+]([O-])c1cccc(/C([O-])=C(/C(=S)Nc2cccc3ccccc23)[n+]2ccccc2)c1	u	-7.5	u	-35.7%	-10.2	5.62µM*
Cc1cccnc1NC(=S)Nc1ccc(Br)cc1Cl	u	-9.4	u	50.1µM*	x	u
O=C(c1ccco1)N1CCN(C(=O)c2cnn3c2NC(c2cccs2)CC3C(F)(F)F)CC1 (stereo unspecified)	-8.3%	3.5	17.3%	-5.3%	-17.4	15.9%[59 µM]
C(=NOCCc1ccccc1)c1ccccn1	17.9%	1.5	15.6%[57 µM]	x	12.1	x
CCn1nc(-c2ccccc2)c(-c2ccccc2)c(C(=O)Nc2nc(C)c(C(=O)N(C)C)s2)c1=O	-14.8%	x	4.4%	u	x	-2.5%[59 µM]

From PubChem
